ATXN2 expr inh: Primary qHTS for Inhibitors of ATXN expression; HEK-293 ATXN2-luciferase reporter, luminescence, 24 h; Potency, µM (highest dose often 57 µM), hits mostly inhibitors; hit rate 0.72% among 360,000; note: nearly all actives have a fitted effect of over 55% in size
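qHTS (up to 57 uM final) was run with 24 h compound exposure of reporter cells at 37 °C. Each well was multiplexed: SteadyGlo luminescence measured ATXN2-luciferase expression after a fluorogenic Gly-Phe-AFC viability readout (25 uM final).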
TGFb SMAD3 inh: qHTS for Inhibitors of TGF-b. HepG2 CAGA-GFP TGF-b/SMAD3 reporter, GFP fluorescence, 18 h; TGF-beta stimulated, 500 pg/mL final. Potency, µM (titrated, usually from 46.1 µM), hits mostly inhibitors. hit rate 1.2% among 410,000. AID 588855, 2011; note: nearly all actives have a fitted effect of over 65% in size
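Inhibition of TGF-beta-driven CAGA-GFP reporter expression in HEPG2 cells is measured by cellular GFP fluorescence after 18 h stimulation with 500 pg/mL recombinant TGF-beta in 1% FBS medium at 37 degrees C.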
Anesthetic bind: qHTS Assay for Identification of Novel General Anesthetics | apoferritin/1-aminoanthracene competitive binding, fluorescence | Ferritin light chain (Equus caballus), P02791 | hit rate 0.074% among 350,000 | Potency, µM (top dose mostly 77.5 µM), most hits filed as inhibitors; note: nearly all actives have a fitted effect of over 20% in size
Target sequence (P02791 2-175 limits assumed): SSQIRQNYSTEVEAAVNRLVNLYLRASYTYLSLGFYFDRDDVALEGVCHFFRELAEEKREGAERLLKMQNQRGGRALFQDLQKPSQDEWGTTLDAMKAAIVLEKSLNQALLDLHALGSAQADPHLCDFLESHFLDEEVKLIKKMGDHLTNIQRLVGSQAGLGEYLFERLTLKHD
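Read-out: endpoint 1-AMA fluorescence, excitation 380 nm and emission 535 nm, after compounds sit 10 min at room temperature with 10 uM horse-spleen apoferritin in 50% saturated 1-AMA/PBS. Values come from four-parameter Hill fits.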
HepG2 tox: qHTS for Inhibitors of TGF-b: Cytotox Counterscreen; HepG2 CAGA-GFP viability, ATP luminescence, 18 h; Potency, µM (highest dose often 46.1 µM), most hits filed as cytotoxic; hit rate 0.76% among 410,000
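HepG2 CAGA-GFP cells (1000/well, DMEM with 1% FBS) received compound, then TGF-beta at 500 pg/mL final, and were incubated 18 hours at 37 degrees C. Viability was read by CellTiter-Glo luminescence. Media-only wells were set as complete cell-killing and DMSO as no toxicity.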
ATXN viability: Viability Counterscreen for Primary qHTS for Inhibitors of ATXN expression | S2 cells (HEK-293 line with an ATXN2-luciferase reporter) viability, CellTiter-Fluor protease fluorescence, 24 h | Potency, µM (titrated, usually from 56.7 µM), actives largely listed as cytotoxic | hit rate 0.49% among 400,000 | AID 651635, 2014; note: nearly all actives have a fitted effect of over 40% in size
EBOV entry S4 rt: qHTS Assay for Identifying Compounds that block Entry of Ebola Virus: Screen 4, ratio channel; shares compounds with ATXN2 expr inh; Ebola pseudovirus entry assay, ratio channel; AC50, µM; hit rate 79% among 170; AID 1117308, 2015; calls by dose curve
EBOV entry S4 bl: qHTS Assay for Identifying Compounds that block Entry of Ebola Virus: Screen 4, blue channel; shares compounds with ATXN2 expr inh; Ebola virus entry assay, blue channel fluorescence ratio; Channel: blue; calls only; 170 tested, under 10 active; AID 1117309, 2015; call rule not given here
EBOV S4 green: qHTS Assay for Identifying Compounds that block Entry of Ebola Virus: Screen 4, green channel. shares compounds with ATXN2 expr inh. Ebola virus entry reporter assay, green fluorescence channel; Channel: green. calls only. 170 tested, under 10 active. AID 1117316, 2015; call rule not given here
Each line names hits and unclear results; the compound was inactive in the other large screens (follow-up assays come after a bar, where shown). Only a sample is shown. Unless noted, calls come from the whole dose curve; as a rule, active = well fitted curve in the direction sought with a large enough effect; inconclusive = small, poorly fitted or top-dose-only effect, or another doubt; inactive = no such curve, though single readings can be large; an effect the other way counts as inactive or inconclusive.

Cc1cccc(C(=O)Nc2ccc(C(=O)OCc3cc(=O)n4nc(C5CC5)sc4n3)cc2)c1	none
CN1CCN=C(c2ccccc2)c2cc(Cl)ccc21	none (no result: ATXN2 expr inh, TGFb SMAD3 inh, Anesthetic bind, HepG2 tox)
CCCCCCCCCCCCCCCCOC[C@@H](O)COP(=O)([O-])OCC[N+](C)(C)C	none (no result: ATXN2 expr inh, TGFb SMAD3 inh, HepG2 tox, ATXN viability)
CC1O[C@@H](OC2CC(O)[C@@]3(CO)C4C(O)C[C@@]5(C)C(C6=CC(=O)OC6)CC[C@]5(O)C4CC[C@]3(O)C2)C(O)C(O)C1O (stereo partly specified)	none (no result: ATXN2 expr inh, TGFb SMAD3 inh, HepG2 tox, ATXN viability)
COC1C(O)C(C)O[C@H](OC2CC[C@@]3(C=O)C4CC[C@]5(C)C(C6=CC(=O)OC6)CC[C@@]5(O)C4CC[C@@H]3C2)C1O (stereo partly specified)	none (no result: ATXN2 expr inh, TGFb SMAD3 inh, HepG2 tox, ATXN viability)
CN(C)NC(=O)CCC(=O)O	none (no result: TGFb SMAD3 inh, Anesthetic bind, HepG2 tox, ATXN viability)
CN1CCCC(C(O)(c2ccccc2)c2ccccc2)C1 (stereo unspecified)	none (no result: ATXN2 expr inh)
NCCCNCCCCNCCCNC(=O)Cc1ccc(O)cc1	none (no result: ATXN2 expr inh, TGFb SMAD3 inh, HepG2 tox, ATXN viability)
CC1CC(O)[C@]2(O)[C@]13CC(=O)OC[C@@]2(C)[C@@](C)(O)C(=O)C3 (stereo partly specified)	none (no result: ATXN2 expr inh, TGFb SMAD3 inh, HepG2 tox, ATXN viability)
CC[C@H]1OC(=O)C[C@@H](O)[C@H](C)[C@@H](O[C@@H]2O[C@H](C)[C@@H](O[C@H]3C[C@@](C)(O)[C@@H](O)[C@H](C)O3)[C@H](N(C)C)[C@H]2O)[C@@H](CC=O)C[C@@H](C)C(=O)/C=C/C(C)=C/[C@@H]1CO[C@@H]1O[C@H](C)[C@@H](O)[C@@H](OC)[C@H]1OC	none (no result: Anesthetic bind)
CC(=O)c1ccc(Oc2nc(C)nc3c2oc2ccccc23)cc1	TGFb SMAD3 inh inconclusive
NC1(c2ccccc2)CCCCC1	ATXN2 expr inh inconclusive (no result: TGFb SMAD3 inh, Anesthetic bind, HepG2 tox)
NCC[C@H](O)C(=O)N[C@H]1C[C@@H](N)[C@@H](O[C@H]2O[C@@H](CN)[C@@H](O)[C@@H](O)[C@@H]2N)[C@@H](O[C@H]2O[C@@H](CO)[C@@H](O)[C@@H]2O)[C@@H]1O	none (no result: ATXN2 expr inh, TGFb SMAD3 inh, HepG2 tox, ATXN viability)
C[C@H](N)[C@H](O)c1ccc(O)c(O)c1	ATXN viability inconclusive (no result: TGFb SMAD3 inh, HepG2 tox) | EBOV entry S4 rt inactive | EBOV entry S4 bl inactive | EBOV S4 green inactive
O=C(Cn1c(=O)oc2cc(Cl)ccc21)Nc1cccc(C(F)(F)F)c1	TGFb SMAD3 inh inconclusive (no result: ATXN2 expr inh, ATXN viability)
CC(N)[C@H](O)c1ccc(O)c(O)c1 (stereo partly specified)	none (no result: ATXN2 expr inh, Anesthetic bind, ATXN viability)
CN(C)C(=O)Oc1ccc(C(=O)c2ccccc2)cc1	none
CCOc1ccc(CCNC(=O)c2cc3c(-c4ccc(OC)c(OC)c4)nn(C)c3s2)cc1OCC	ATXN2 expr inh inconclusive, ATXN viability inconclusive
COc1ccc(OCC(=O)N2CCN(Cc3cccc(OC)c3OC)CC2)cc1	none (no result: ATXN2 expr inh, ATXN viability)
CC[C@]1(O)CC(O[C@@H]2CC(N(C)C)C(O)C(C)O2)c2c(cc3c(c2O)C(=O)c2c(O)cccc2C3=O)C1C(=O)OC (stereo partly specified)	none (no result: ATXN2 expr inh, TGFb SMAD3 inh, HepG2 tox, ATXN viability)
C[C@@]12CC[C@H](O)C[C@@H]1CC[C@H]1[C@@H]2C[C@@H](O)[C@]2(C)[C@@H](C3=CC(=O)OC3)CC[C@]12O	none (no result: ATXN2 expr inh, TGFb SMAD3 inh, HepG2 tox, ATXN viability)
Cc1ccc(C(=O)CN2CCOCC2)cc1	none (no result: ATXN2 expr inh, Anesthetic bind, ATXN viability)
CC(C)C[C@H](NC(=O)[C@H](Cc1ccccc1)NC(=O)CNC(=O)[C@@H](NC(=O)[C@@H](N)Cc1ccc(O)cc1)[C@H](C)O)C(=O)N[C@H](C(=O)O)[C@H](C)O	none (no result: ATXN2 expr inh, TGFb SMAD3 inh, HepG2 tox, ATXN viability)
NC[C@H](O)c1ccc(O)c(O)c1	none | EBOV entry S4 rt inactive | EBOV entry S4 bl inactive | EBOV S4 green inactive
CC(C)Oc1ccc(CNC(=O)C2CCCN(S(=O)(=O)c3ccc4c(ccn4C)c3)C2)cc1 (stereo unspecified)	none
